From PubChem BioAssay
D2 ag-1 = agonists of human D2 dopamine receptor. P14416. HEK293 T-REx D2 cells, calcium flux agonist mode. activation, % at 2 µM. 340,000 compounds, 0.53% hits. AID 485358;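 active = activation over 3 SD above normal in the single-dose calcium agonist read, cut at about 30% in these data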
Target sequence (P14416 whole entry, looked up): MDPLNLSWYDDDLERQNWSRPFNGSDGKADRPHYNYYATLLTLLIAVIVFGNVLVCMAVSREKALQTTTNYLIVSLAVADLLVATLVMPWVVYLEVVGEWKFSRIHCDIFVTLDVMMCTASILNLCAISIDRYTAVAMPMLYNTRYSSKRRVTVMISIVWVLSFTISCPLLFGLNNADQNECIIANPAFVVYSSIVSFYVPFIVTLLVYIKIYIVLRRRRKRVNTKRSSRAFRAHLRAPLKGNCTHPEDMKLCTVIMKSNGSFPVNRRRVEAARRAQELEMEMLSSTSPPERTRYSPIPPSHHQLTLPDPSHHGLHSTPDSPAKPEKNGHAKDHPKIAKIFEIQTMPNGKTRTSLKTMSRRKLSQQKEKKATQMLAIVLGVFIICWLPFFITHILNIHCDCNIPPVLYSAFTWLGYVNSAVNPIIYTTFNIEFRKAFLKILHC
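Tetracycline-induced HEK293 Trex cells with D2 receptor force-coupled to calcium signaling, plated overnight at 30 C and loaded with no-wash calcium dye. Calcium flux read kinetically for 180 s after compound addition; responses flag agonists.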
D2 PAM-1 = positive allosteric modulators of human D2 dopamine receptor; DiscoveRx D2 beta-arrestin cells, luminescence, 90 min; 100% = 57 uM dopamine signal; AID 624464; 360,000 compounds, 0.23% hits; potentiation, % (concentration not given with the values); P14416; in the data active = potentiation above about 50%; inconclusive = mostly about 30% to 49%
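PathHunter D2 cells, attached overnight at 37 deg C, received compound in DMSO plus dopamine at EC20 (50 nM final) for 90 min at 37 deg C. Beta-arrestin recruitment was read as luminescence after 1 h with detection reagent at ambient temperature.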
D2 PAM-2 = positively modulates the human D2 dopamine receptor allosterically | AID 485347 | P14416 | HEK293 T-REx D2, calcium flux, EC20 dopamine potentiation | 340,000 compounds, 0.34% hits | potentiation, % at 10 µM;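 active = potentiation over 3 SD above the plate norm, cut at about 30% in these data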
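Using a no-wash calcium dye in inducible, force-coupled HEK293 Trex cells expressing D2, we tracked fluorescence each second for 180 s after compound, then for 180 s after EC20 dopamine to detect augmented signalling.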
D2 ag-2 = human D2 receptor agonism in beta-arrestin assay; DiscoveRx PathHunter D2 beta-arrestin, luminescence, 90 min; 100% = 57 uM dopamine signal; activation, % (no concentration beside the values); 360,000 compounds, 0.084% hits; AID 624465; in the data active = activation above about 40%; inconclusive = between about 15% and that limit
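DiscoveRx PathHunter D2 beta-arrestin cells (2,100/well) attached overnight, then compound-stimulated 90 min at 37 C in HBSS/10 mM HEPES/0.1% Tween-20 buffer; beta-galactosidase complementation read by luminescence after 1 h at ambient temperature. Dopamine 57 uM final (EC100) as control.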
D2 antag = antagonizes the human D2 dopamine receptor. P14416. HEK293 TREx D2 cells, calcium flux, dopamine EC80. inhibition, % at 10 µM. 340,000 compounds, 2% hits; in the data active = inhibition above about 30%; inactive = below that, where a call was filed
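Dopamine at EC80 is the agonist stimulus; test compounds precede it by 180 s. Calcium flux read kinetically in a force-coupled, inducible HEK293 T-REx D2 cell line.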
D3 arrestin ag = D3 receptor agonism confirmed, beta-arrestin readout | 2,300 compounds, 4% hits | Potency, µM (highest dose often 76.9 µM), most hits filed as activators | shares compounds with D2 ag-1 | DiscoveRx D3 beta-arrestin cells, luminescence, 90 min | AID 720506; also: nearly all actives have a fitted effect of over 70% in size
D2 ag-3 = D2 receptor agonism, beta-arrestin counterscreen. shares compounds with D2 ag-1. DiscoveRx PathHunter D2 beta-arrestin, luminescence, 90 min; response scale: percent relative to full dopamine signal. Potency, µM (highest dose often 76.9 µM), usual class: activators. 2,300 compounds, 5.9% hits. AID 720507; also: nearly all actives have a fitted effect of over 70% in size
Numbers stand for hits; – = inactive; ? = inconclusive; · = not tested or not shown; ! = not confirmed by another sample. A selection: hits, their analogues and other compounds. The true share with any hit is near 2.4%. Unless noted, calls follow the shape of the dose curve; as a rule, active = well fitted activation curve with a large enough effect; inconclusive = small, poorly fitted or top-dose-only effect; inactive = flat fitted curve, though single readings scatter.

SMILES | D2 ag-1 | D2 PAM-1 | D2 PAM-2 | D2 ag-2 | D2 antag | D3 arrestin ag | D2 ag-3
O=C(N/N=C/c1ccc(N2CCOCC2)s1)c1ccccc1Cl | – | – | – | – | – | · | ·
CC(=O)Nc1ccc(S(=O)(=O)NCCC(=O)NCCOc2ccccc2)cc1 | – | – | – | – | – | – | –
CCOc1ccc(OCCNC2CCCC2)cc1 | – | – | – | – | – | · | ·
O=C(NCCN1CCN(c2ccccc2)CC1)c1ccc2c(c1)[nH]c(=S)n1c3ccccc3nc21 | 47.9 | – | – | – | 33.6 | ? | –
Cc1ccccc1C(=O)Nc1nnc(S(=O)(=O)N2CCCc3ccccc32)s1 | – | · | – | · | · | · | ·
COc1cccc(N2C(=O)CSC23C(=O)N(CC(=O)NCc2ccc(C)cc2)c2ccccc23)c1 (stereo not given) | · | · | – | · | · | · | ·
COc1cccc(CNC(=O)CSc2ncc(S(=O)(=O)c3ccc(C)c(Cl)c3)c(=O)[nH]2)c1 | · | · | – | · | · | · | ·
COc1cc(OC)c(N(C)C(=O)C2CCCN(c3ncnc4c3nc3n4CCCCC3)C2)cc1Cl (stereo not given) | – | · | – | · | · | · | ·
Cc1cc(C)cc(OC(=O)c2snnc2C)c1 | – | · | – | · | · | · | ·
CC(C(O)c1ccc(O)cc1)N1CCC(Cc2ccccc2)CC1 (stereo not given) | 33! | – | – | – | 77 | – | –
Cc1ccc(COC(=O)c2ccc(-c3nnn(Cc4ccc(C)cc4)n3)cc2)cc1 | · | · | – | · | · | · | ·
CCCN(CCC)CCOc1cc(C)ccc1C(C)C | · | – | · | ? | · | – | ?
CC(C)n1cc(C(=O)N2CCCC(N3CCN(c4cccc(Cl)c4)CC3)C2)cn1 (stereo not given) | 52 | – | – | – | – | – | –
CCN1CCN(c2ccc(S(=O)(=O)N3CCOCC3)cc2NC(=O)c2ccc(C)cc2C)CC1 | – | – | – | – | – | – | –
CC(=O)N1CCN(C(=O)COC(=O)COc2c(C)cc(C)cc2C)CC1 | – | – | – | – | – | – | –
COc1ccc(C(=N/O)/C(=N/O)c2ccc(OC)cc2)cc1 | – | – | – | – | 40 | – | –
O=C(c1cncc(Br)c1)N1CCN(S(=O)(=O)c2ccccc2)CC1 | – | – | – | – | – | · | ·
O=C(Cn1cnc2onc(-c3ccc(F)cc3)c2c1=O)Nc1cccc(C(F)(F)F)c1 | – | · | – | · | · | · | ·
O=C(c1cccs1)N1CCN(CCCc2ccccc2)CC1 | 35.9 | – | – | – | 58.8 | – | –
CCOc1ccc(/C=C2/C(=O)N(c3ccc(OC)cc3)C(=S)N2CC(=O)OC)cc1OCC | – | – | – | – | – | · | ·
Cc1ccc(N2C(=O)CSC23C(=O)N(CC(=O)Nc2ccc(C)cc2C)c2ccccc23)cc1 (stereo not given) | – | · | · | · | · | · | ·
Cc1ccc(C)c(N2CCN(Cc3nnnn3C3CCCCC3)CC2)c1 | – | – | – | – | – | · | ·
CCOC(=O)c1ccc(NC(=O)Cc2ccc(-n3c(CC)nc4cccnc43)cc2)cc1 | – | · | – | · | · | · | ·
CN=c1scc(-c2cccs2)n1/N=C/c1ccc(O)c(O)c1O | 65.8 | 108.7 | – | 181.8 | 89.3 | 25.1µM | 14.1µM
O=C(CN1CCCN(Cc2cccc(F)c2)S1(=O)=O)Nc1ccc2c(c1)OCCO2 | – | · | – | · | · | · | ·
SMILES | D2 ag-1 | D2 PAM-1 | D2 PAM-2 | D2 ag-2 | D2 antag | D3 arrestin ag | D2 ag-3
CCOC(=O)N1CCC(NC(=O)c2ccccc2C(=O)O)CC1 | – | – | – | – | – | · | ·
COc1ccc(OC)c(-c2nc(CN3CCN(C(=O)c4ccco4)CC3)c(C)o2)c1 | 49 | – | – | – | – | – | –
Clc1ccc(-n2ncc3c(NCc4ccco4)ncnc32)cc1 | – | – | – | – | – | – | –
CCC(C)c1ccc(NC(=S)NC2CCN(Cc3ccccc3)CC2)cc1 (stereo not given) | · | – | – | – | · | · | ·
O=C(NC1CCCC1)c1ccc2c(=O)n(Cc3ccccc3)c(SCc3ccc([N+](=O)[O-])cc3)nc2c1 | – | · | · | · | · | · | ·
COc1cc(NC(=O)CCNS(=O)(=O)c2ccc3c(c2)CCN3C(=O)C2CC2)cc(OC)c1 | – | · | – | · | · | · | ·
COC(=O)/C=c1/s/c(=C(/C#N)C(=O)N2CCCCC2)n(-c2ccccc2)c1=O | – | – | – | – | – | · | ·
COc1ccc(C(=O)Nc2nnc(SCc3cc(=O)n4cccc(C)c4n3)s2)cc1 | – | · | – | · | · | · | ·
Cc1cc2oc(=O)c(CC(=O)NCCc3ccccc3F)c(C)c2c2occ(C(C)(C)C)c12 | – | · | – | · | · | · | ·
CSc1c(CC(=O)Nc2ccccc2C(F)(F)F)n(Cc2ccccc2)c2ccccc12 | – | – | – | – | – | – | –
CCOC(=O)CN1C(=O)c2cccnc2Oc2ccccc21 | – | · | – | · | · | · | ·
CCC(CC)c1nnc(NC(=O)c2cc(-c3ccccc3)nc3ccccc23)s1 | · | – | · | – | · | – | –
COc1ccc(CCC(=O)OCC(=O)N2CCN(S(=O)(=O)c3ccc(C)cc3C)CC2)cc1 | – | – | – | – | – | – | –
CCOC(CNC(=O)c1cc(C)nn1-c1ccccc1)OCC | – | – | – | – | – | · | ·
Cc1onc(-c2c(Cl)cccc2Cl)c1C(=O)N1CCc2ccccc2C1 | 72 | – | – | – | – | – | –
CC(C)c1ccc(-c2noc(SCC(=O)N3CCCCC3)n2)cc1 | – | · | – | · | · | · | ·
Cc1nc(C)c(C(=O)NCc2ccc(Cl)cc2)o1 | – | – | – | – | – | · | ·
COc1ccc(C2CC(=O)Nc3c2c(C)nn3-c2nncc(-c3ccc(C)cc3)n2)c(OC)c1OC (stereo not given) | – | · | – | · | · | · | ·
Cc1ccc(N2CC(C(=O)N3CCC(C(=O)Nc4ccc(Br)cc4)CC3)CC2=O)cc1 (stereo not given) | – | – | – | – | – | · | ·
COc1cccc(N2CN(CCc3ccccc3)CNC2=S)c1 | 37 | – | – | – | – | – | –
COc1ccc(C2c3c(n(C)c4ccccc34)C(=O)N2CC(=O)Nc2ccc(Cl)cc2)cc1 (stereo not given) | – | · | – | · | · | · | ·
COc1ccc(NC(=O)CCN2CCN(Cc3ccccc3)CC2)c(OC)c1 | – | – | – | – | 41.0 | – | –
COC(=O)c1sccc1NC(=S)N1CCCCC1 | – | – | – | – | – | · | ·
O=[N+]([O-])c1ccc(OCC(O)CN2CCN(c3ccccc3F)CC2)cc1 (stereo not given) | 79 | – | – | ? | 91 | ? | ?
